Source: PubChem
Rows were chosen to be rich in hits. Some 8.1% of all compounds tested hit in one or more screens of this group.
MCF10A rerep = inducers of DNA re-replication in MCF 10A breast cells | MCF 10A DNA re-replication, Hoechst nuclear intensity, 48 h | Potency, µM (doses to about 46.1 µM), for inactives: top-dose activity, positive = re-replication, most hits filed as activators | hit rate 2.9% among 350,000 | AID 624296; also: % of control where 0% means no effect; nearly all actives have a fitted effect of over 50% in size
KB-V1 MDR tox = KB-V1 MDR subline cytotoxicity; KB-V1 MDR cells viability, CellTiter-Glo, 72 h; AID 1347076; hit rate 3.4% among 400,000; Potency, µM (series often up to 46.1 µM), hits mostly cytotoxic; also: % is scaled to controls: 0 for no effect and ±100 for the full control effect; nearly all actives have a fitted effect of over 60% in size
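Luminescent ATP read-out (CellTiter-Glo, 10 min) measures survival of drug-selected KB-V1 MDR cells after 72 h, 37 degrees C compound exposure. Medium: phenol-red-free DMEM, 10% FBS. Values from fitted concentration-response curves.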
KB-3-1 tox = kills parental KB-3-1 adenocarcinoma cells; KB-3-1 viability, CellTiter-Glo ATP luminescence, 72 h; Potency, µM (doses to about 46.1 µM), actives largely listed as cytotoxic; hit rate 1.4% among 400,000; AID 1347075; also: % is scaled to controls: 0 for no effect and ±100 for the full control effect; nearly all actives have a fitted effect of over 60% in size
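Multi-concentration cytotoxicity screen in KB-3-1 cells grown in DMEM lacking phenol red with 10% FBS. After 72 h at 37 °C with compound, ATP-dependent luminescence was recorded.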
SW480 rerep = induces DNA re-replication in SW480 colon adenocarcinoma cells | SW480 DNA re-replication, Hoechst DNA content imaging, 48 h | Potency, µM (titrated, usually from 46.1 µM), for the others: at the highest dose re-replication activation, usual class: activators | hit rate 1.8% among 340,000 | AID 624297; also: % of control where 0% means no effect; nearly all actives have a fitted effect of over 55% in size
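SW480 cells exposed to compounds for 48 hr at 37 C, 5% CO2, then Hoechst-stained 40 min. Nuclear DNA content imaged by fluorescence scanning (405 nm excitation, 500-530 nm emission); re-replication scored as increased high-intensity nuclei.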
ELG1 DNA repair = ELG1-dependent DNA repair inhibition | HEK293T ELG1-luciferase reporter, luminescence, 16 h; DNA damage induced by 5-fluorouridine | Potency, µM (series often up to 46.1 µM), for inactives: top-dose activity change, negative = inhibition, most hits filed as inhibitors | hit rate 2.3% among 330,000 | AID 504467; also: % is scaled to controls: 0 for no effect and ±100 for the full control effect; nearly all actives have a fitted effect of over 55% in size
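Cells (2,000 per well) received 5-fluorouridine plus test compound or DMSO and were incubated 16 hr at 37 °C, 5% CO2. Luciferase activity was read by luminescence 30 min after ONE-Glo addition; signal suppression marked inhibition of damage-induced ELG1 function.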
* hit, by the source's call; i = inactive; ? = inconclusive; / = no result given; ! = not confirmed by another sample; [ ] = remark or other dose. Calls follow the shape of the dose curve; as a rule, active = well fitted curve in the direction sought with a large enough effect; inconclusive = small, poorly fitted or top-dose-only effect, or another doubt; inactive = no such curve, though single readings can be large; an effect the other way counts as inactive or inconclusive. Potency is read from the fitted curve at half-maximal effect.

SMILES	MCF10A rerep	KB-V1 MDR tox	KB-3-1 tox	SW480 rerep	ELG1 DNA repair
Cc1nn(C)c(C)c1/C=C/C(=O)O	2.5%	i	i	4.6%	-1.4%
Cc1cc(/C=N\NC(=O)CC(=O)NC2CCCCC2)c(C)n1-c1ccc(Cl)c(Cl)c1	29.9%	?	?	26.8%	-8.5%
COC(=O)c1ccccc1NC(=O)c1c(C)oc2ncn(C)c(=O)c12	/	i	i	/	/
Cc1cc(C(=O)COc2ccc(-c3nnco3)cc2)c(C)n1Cc1ccccc1	14.6%	2.91µM*	16.4µM*	0.1%	?
CN(C)CCCNC(=O)/C(=C\c1ccc(-c2ccc(Br)cc2)o1)NC(=O)c1ccccc1	?	i	?	-125.9%	-19.9%
CCN1CCN(CC(=O)Nc2cc(S(=O)(=O)N(CC)c3ccccc3)ccc2Cl)CC1	20.6µM*	i	i	?	-10.7%
COc1ccccc1N1CCN(C(=O)c2cc(-c3ccccc3)nc3c2cnn3C(C)C)CC1	/	i	i	/	/
O=C(CSc1ncccn1)Nc1ncc(C(F)(F)F)cc1Cl	2.06µM*	i	i	-61.5%	-8.7%
Cc1ccc(S(=O)(=O)NCC(=O)NCC(=O)N(C)Cc2ccc(Br)s2)cc1C	/	?	i	/	/
COc1ccc(Cn2c(=O)c3[nH]cnc3n(-c3ccccc3C)c2=O)cc1	16.4µM*	?	16.4µM*	16.4µM*	-0.8%
CC(C)=CC(O)C/C(C)=C/COc1ccc2ccc(=O)oc2c1 (stereo not drawn)	?	13µM*	5.8µM*	5.9%	-10.2%
Cn1cnc([N+](=O)[O-])c1Cl	?	i	i	-12.7%	0.0%
Cc1nc(-c2ccc(S(=O)(=O)Nc3ccc(OC(F)(F)F)cc3)cc2)co1	/	i	i	/	/
Cc1ccccc1CN(C)Cc1cc(=O)oc2c(C)c(C)ccc12	?	?	?	?	24.1%
Cc1c(Nc2nc(-c3cccc([N+](=O)[O-])c3)cs2)c(=O)n(-c2ccccc2)n1C	1.7%	i	i	?	5.8%
Cc1ccc(Oc2c(C(N)=O)cc([N+](=O)[O-])cc2[N+](=O)[O-])cc1	?	i	20.6µM*	?	?
O=C(NCCN1CCOCC1)c1cc2c(=O)n3ccccc3nc2n1Cc1ccccc1	16.4µM*	i	i	20.6µM*	-15.0%
O=C(NCc1ccccc1)c1cccc(COc2ccccc2Cl)c1	?	?	i	0.9%	?
COc1ccc2cc3c(N)nn(C(=O)Cc4ccccc4OC)c3nc2c1	5.0%	?	i	13.3%	?
Cc1ccc(Cn2nnc3c(=O)n(CC(=O)N4CCN(c5ccccc5)CC4)cnc32)cc1	?	5.17µM*	i	-9.2%	14.6µM*
Cc1cnc(NC(=O)CCc2ccccc2)s1	10.3µM*	i	?	13µM*	?
COC(=O)N/N=C/c1cc(C)n(-c2ccccc2)c1C	1.3%	i	i	-75.3%	?
CC(NC(=O)c1noc2c1CCCC2)c1ccccc1 (stereo not drawn)	-3.9%	16.4µM*	i	17.4%	6.6%
Cn1cnc([N+](=O)[O-])c1Oc1ccccc1	?	i	i	-0.5%	21.6%
C(=C\c1ccncc1)/c1ccncc1	12.0%	i	i	2.8%	0.1%
SMILES	MCF10A rerep	KB-V1 MDR tox	KB-3-1 tox	SW480 rerep	ELG1 DNA repair
Cc1ccc(-n2c(SCC(=O)NCc3ccccc3)nc3n[nH]c(C)c3c2=N)cc1Cl	/	i	i	/	/
COc1ccccc1Nc1c2c(nc3ccc(NC(=O)c4cccc(F)c4)cc13)CCCC2	/	i	20.6µM*	/	/
Cn1ccnc1C(=O)c1cc(SCC(=O)NCc2ccccc2)nc2ccccc12	14.6µM*	?	?	?	8.2µM*
Nc1ccc2c(c1)-c1ccc(F)cc1C2=O	0.3%	?	i	-1.5%	/
Cc1cc(/C=N/n2cnnc2)c(C)n1-c1ccc(OCc2ccc(Cl)cc2)cc1	?	3.66µM*	8.2µM*	2.2%	?
COc1cc(NC(=O)c2csc(-c3ccncc3)n2)cc(C(=O)Nc2cccc(C(F)(F)F)c2)c1	14.1%	?	i	0.6%[9.22 µM]	5.17µM*
Cc1ccc2[nH]c(C)c(/C=C/c3cc[n+](C)cc3)c2c1	47.1%	i	2.06µM*	?	2.59µM*
O=C(c1ccc(F)cc1)C1CCN(C(=S)Nc2ccc(F)cc2)CC1	1.9%	i	i	-5.2%	10.3µM*
CC(=O)c1cccc(NC(=O)c2ccc3c(=O)n4c(nc3c2)CCCCC4)c1	9.7%	?	i	-0.6%	-19.9%
COc1cc(NC(=O)CCCOc2cc(=O)n(C)c3ccccc23)cc(OC)c1OC	/	i	i	/	/
C[C@@H]1CN([C@@H](C)CO)C(=O)CCCn2nncc2CO[C@H]1CN(C)Cc1ccc2c(c1)OCCO2	/	i	i	/	/
COC(=O)c1ccc(OCC(O)CN2CCc3cc(OC)c(OC)cc3C2c2ccccc2)cc1 (stereo not drawn)	20.6µM*	i	i	24.7%	?
CCOC(=O)C1CCC(CN(Cc2ccc(Cl)cc2)S(=O)(=O)c2ccc(Br)cc2)CC1 (stereo not drawn)	/	i	i	/	/
CCOC(=O)N1CCN(C(=O)c2ccc(CS(=O)(=O)c3ccccc3OC)o2)CC1	-1.4%	i	i	-5.9%	?
O=C(c1ccc(Cl)cc1)C(CN1CCCC1)c1ccccc1 (stereo not drawn)	4.11µM*	i	?	?	?
Cc1sc2nc(C)n(/N=C/N(C)C)c(=O)c2c1C	0.3%	i	i	14.6µM*	10.9%
Cc1ccc(/C=C2\SC(=S)N(C3CCS(=O)(=O)C3)C2=O)cc1 (stereo not drawn)	11.5%	i	i	0.0052µM*	-3.7%
CCn1c(SCCOc2ccc(Cl)cc2)nnc1-c1cccs1	15.1%	9.2µM*	i	-6.5%	-2.2%
CC(=O)N(Cc1cccs1)Cc1cc2ccc(C)c(C)c2nc1Cl	-1.2%	i	i	-3.2%	11.6µM*
COc1ccc(-c2csc3ncnc(N4CCN(C(=O)c5ccco5)CC4)c23)cc1	7.2%	i	i	4.3%	7.3µM*
C=CC[C@H](CC(=O)NCCO)C(=O)NC[C@@H](OC(=O)[C@@H](CC=C)Cc1ccc(F)cc1)c1ccccc1	19.2%	i	i	0.0%	-8.9%
CC1=C(C(=O)Nc2ccc(Cl)cc2)C(c2cccs2)n2nc(SCc3cccc(C)c3)nc2N1 (stereo not drawn)	/	i	i	/	/
O=C(O)CSc1nnc(-c2cc3ccccc3o2)n1-c1ccccc1	-2.7%	?	i	0.3%	3.6%
CN(C(=O)c1cnc(N2CCOCC2)c2ccccc12)c1ccccc1F	/	i	i	/	/
Cc1ccc(NC2=C(NCCO)C(=O)c3ccccc3C2=O)cc1	19.2%	i	?	?	-1.3%
